Source: PubChem BioAssay (NCI)
The panel holds about 83,000 compounds, 20% with a hit somewhere; the sample as a whole holds those more often.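 For each line, cells grew in 96-well plates with the test compound present at a single concentration for 48 hours.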 Values without a mark were called inactive. Calls of active or inactive are those of the source. How the source made its calls: active means growth percent below 10; inactive means the rest.

What was measured:
Test in all cases: NCI-60 one-dose screen, 48 h (100 = growth as untreated, 0 = no growth, -100 = all killed)
Details in all cases: 10 µM unless noted
[1] = tested on: HCT-15 colon
[2] = tested on: HT29 colon
[3] = tested on: SNB-75 CNS
[4] = tested on: SNB-19 CNS
[5] = tested on: U251 CNS
[6] = tested on: PC-3 prostate
[7] = tested on: SK-MEL-5 melanoma
[8] = tested on: UACC-62 melanoma
[9] = tested on: LOX IMVI melanoma
[10] = tested on: SK-MEL-28 melanoma
[11] = tested on: SK-MEL-2 melanoma
[12] = tested on: EKVX NSCLC
[13] = tested on: SN12C renal
[14] = tested on: UO-31 renal
[15] = tested on: TK-10 renal
[16] = tested on: ACHN renal
[17] = tested on: A498 renal
[18] = tested on: CCRF-CEM leukemia
[19] = tested on: MOLT-4 leukemia

CS(=O)(=O)OCC(COS(C)(=O)=O)C(c1ccccc1)c1ccccc1
growth [1]: 108% | growth [2]: 100% | growth [3]: 96.2% | growth [4]: 105% | growth [5]: 107% | growth [6]: 97.2% | growth [7]: 107% | growth [8]: 90.3% | growth [9]: 99.7% | growth [10]: 114% | growth [11]: 123% | growth [12]: 99.1% | growth [13]: 89.2% | growth [14]: 91.2% | growth [15]: 110% | growth [16]: 107% | growth [17]: 93.3% | growth [18]: 99.6% | growth [19]: 75.7%

CCNc1cc(S(=O)(=O)O)ccc1C
growth [1]: 105% | growth [2]: 102% | growth [3]: 99.4% | growth [4]: 104% | growth [5]: 98.3% | growth [6]: 90.5% | growth [7]: 102% | growth [8]: 105% | growth [9]: 97.2% | growth [10]: 108% | growth [11]: 100% | growth [12]: 101% | growth [13]: 99.8% | growth [14]: 101% | growth [15]: 101% | growth [16]: 113% | growth [17]: 102% | growth [18]: 89.7% | growth [19]: 92.3%

Oc1ccc(O)c(-[n+]2ccccc2)c1
growth [1]: 105% | growth [2]: 93.6% | growth [3]: 104% | growth [4]: 100% | growth [5]: 97.1% | growth [6]: 92.5% | growth [7]: 97.7% | growth [8]: 103% | growth [9]: 95.7% | growth [10]: 116% | growth [11]: 101% | growth [12]: 105% | growth [13]: 98.1% | growth [14]: 94% | growth [15]: 100% | growth [16]: 107% | growth [17]: 108% | growth [18]: 101% | growth [19]: 91.9%

COc1ccc(N)c(S)c1
growth [1]: 97% | growth [2]: 100% | growth [3]: 84.6% | growth [4]: 100% | growth [5]: 93.8% | growth [6]: 73.4% | growth [7]: 91.5% | growth [8]: 93.5% | growth [9]: 92.3% | growth [10]: 113% | growth [11]: 108% | growth [12]: 91.7% | growth [13]: 94.4% | growth [14]: 78.9% | growth [15]: 105% | growth [16]: 98.2% | growth [17]: 112% | growth [18]: 98.2% | growth [19]: 91%

Nc1nc(Cl)cc(NCCCCNc2cc(Cl)nc(N)n2)n1
growth [1]: 114% | growth [2]: 109% | growth [3]: 108% | growth [4]: 101% | growth [5]: 99.6% | growth [6]: 95.8% | growth [7]: 111% | growth [8]: 101% | growth [9]: 96.9% | growth [10]: 118% | growth [11]: 87.6% | growth [12]: 102% | growth [13]: 126% | growth [14]: 96.5% | growth [15]: 111% | growth [16]: 107% | growth [17]: 174% | growth [18]: 84.5% | growth [19]: 94.8%

COc1ccc(SC2c3ccc(O)cc3Oc3nc(N)c(C#N)c(N)c32)cc1 (centres undefined)
growth [1]: 85% | growth [2]: 101% | growth [3]: 84.7% | growth [4]: 78.6% | growth [5]: 60.9% | growth [6]: 56.1% | growth [7]: 55.7% | growth [8]: 105% | growth [9]: 33.7% | growth [10]: 106% | growth [11]: 98.1% | growth [12]: 79% | growth [13]: 54.3% | growth [14]: 71.1% | growth [15]: 73% | growth [16]: 97.7% | growth [17]: 84.7% | growth [18]: 31.8% | growth [19]: 67.7%

O=C(c1ccccc1)[C@H]1[C@@H]2CCCN2[C@]2(C(=O)Nc3ccc(F)cc32)[C@]12C(=O)Nc1ccccc12
growth [1]: 86.9% | growth [2]: 89.8% | growth [3]: 83.2% | growth [4]: 90.8% | growth [5]: 80.5% | growth [6]: 65.7% | growth [7]: 83.6% | growth [8]: 70.7% | growth [9]: 91.3% | growth [10]: 92.8% | growth [11]: 83.1% | growth [12]: 70.8% | growth [13]: 92% | growth [14]: 85.4% | growth [15]: 113% | growth [16]: 88.6% | growth [17]: 89.7% | growth [18]: 76.8% | growth [19]: 59.5%

COC(=O)c1oc2c(C(=O)/C=C/c3ccc(OC)cc3)c(OCCN3CCOCC3)ccc2c1C
growth [1]: -57% (active) | growth [2]: -20.4% (active) | growth [3]: -26.8% (active) | growth [4]: -2.78% (active) | growth [5]: -81.7% (active) | growth [6]: 8.1% (active) | growth [7]: -100% (active) | growth [8]: -0.039% (active) | growth [9]: -85.3% (active) | growth [10]: 4.47% (active) | growth [11]: -30.6% (active) | growth [12]: 9.46% (active) | growth [13]: 17.5% | growth [14]: -66.4% (active) | growth [15]: 25.4% | growth [16]: -34.5% (active) | growth [17]: -47.7% (active) | growth [18]: -38.4% (active) | growth [19]: -20.5% (active)

Cc1cccc(NCS(=O)(=O)O)c1
growth [1]: 101% | growth [2]: 101% | growth [3]: 106% | growth [4]: 101% | growth [5]: 87.8% | growth [6]: 93% | growth [7]: 99.7% | growth [8]: 113% | growth [9]: 95.2% | growth [10]: 113% | growth [11]: 109% | growth [12]: 98.7% | growth [13]: 112% | growth [14]: 93% | growth [15]: 98.5% | growth [16]: 107% | growth [17]: 111% | growth [18]: 102% | growth [19]: 102%

c1cncc(-c2nc3ccccc3[nH]2)c1
growth [1]: 111% | growth [2]: 102% | growth [3]: 96.9% | growth [4]: 111% | growth [5]: 104% | growth [6]: 89.7% | growth [7]: 90.8% | growth [8]: 85.5% | growth [9]: 94.4% | growth [10]: 87% | growth [11]: 106% | growth [12]: 120% | growth [13]: 89.8% | growth [14]: 82.3% | growth [15]: 148% | growth [16]: 91% | growth [17]: 84.4% | growth [18]: 110% | growth [19]: 97.4%

O=C(Cn1c2ccccc2c2ccncc21)N/N=C/c1cc(O)c(O)c(O)c1
growth [1]: 105% | growth [2]: 103% | growth [3]: 115% | growth [4]: 93.9% | growth [5]: 101% | growth [6]: 102% | growth [7]: 101% | growth [8]: 103% | growth [9]: 96.9% | growth [10]: 108% | growth [11]: 98.9% | growth [12]: 109% | growth [13]: 104% | growth [14]: 98.6% | growth [15]: 107% | growth [16]: 108% | growth [17]: 97.5% | growth [18]: 112% | growth [19]: 88.4%

Clc1ccc2c(c1)nnn1c3ncccc3c(Br)c21
growth [1]: 101% | growth [2]: 93.8% | growth [3]: -3.76% (active) | growth [4]: 89% | growth [5]: 59.4% | growth [6]: 78.6% | growth [7]: 77.3% | growth [8]: 58.3% | growth [9]: 77.5% | growth [10]: 109% | growth [11]: 93% | growth [12]: 29.2% | growth [13]: 91.9% | growth [14]: 58.9% | growth [15]: 78.8% | growth [16]: 78.4% | growth [17]: 70.5% | growth [18]: 86.4% | growth [19]: 115%

Cc1ccc(-c2cc(-c3nnc(SCC(=O)c4ccccc4)o3)c3ccccc3n2)cc1
growth [1]: 96.3% | growth [2]: 90.1% | growth [3]: 57.1% | growth [4]: 101% | growth [5]: 98.3% | growth [6]: 95.5% | growth [7]: 95.3% | growth [8]: 90.8% | growth [9]: 92.4% | growth [10]: 96.6% | growth [11]: 90.7% | growth [12]: 83.4% | growth [13]: 101% | growth [14]: 74.6% | growth [15]: 61.8% | growth [16]: 93.9% | growth [17]: 77% | growth [18]: 100% | growth [19]: 95.2%

CC(C)CCC[C@@H](C)[C@H]1CC[C@H]2[C@@H]3CC=C4N(c5ccccc5)C(=O)CC[C@]4(C)[C@H]3CC[C@]12C
growth [1]: 96.4% | growth [2]: 90.3% | growth [3]: 93.6% | growth [4]: 109% | growth [5]: 101% | growth [6]: 80.4% | growth [7]: 99.1% | growth [8]: 98.9% | growth [9]: 98% | growth [10]: 106% | growth [11]: 101% | growth [12]: 96.7% | growth [13]: 86.2% | growth [14]: 91.7% | growth [15]: 97.4% | growth [16]: 105% | growth [17]: 118% | growth [18]: 92.2% | growth [19]: 79.9%

COc1cc2nc(C(=O)N3CCCCC3)cc(Nc3ccccc3)c2cc1OC
growth [1]: 102% | growth [2]: 104% | growth [3]: 97.5% | growth [4]: 104% | growth [5]: 102% | growth [6]: 114% | growth [7]: 95.6% | growth [8]: 104% | growth [9]: 94.9% | growth [10]: 110% | growth [11]: 99.5% | growth [12]: 97.3% | growth [13]: 98.9% | growth [14]: 82.4% | growth [15]: 98.6% | growth [16]: 96.4% | growth [17]: 91% | growth [18]: 101% | growth [19]: 97.3%

O=C(Nc1ccccc1Cl)c1c[nH]c(=O)c(-c2ccc(N3CCCOC4(CC4)C3)cc2)c1
growth [1]: 78.8% | growth [2]: 70.5% | growth [3]: 73% | growth [4]: 72.4% | growth [5]: 75.9% | growth [6]: 57.5% | growth [7]: 8.08% (active) | growth [8]: 63.5% | growth [9]: 46.7% | growth [10]: 78.4% | growth [11]: 70.1% | growth [12]: 37.6% | growth [13]: 74.9% | growth [14]: 65.7% | growth [15]: 52.4% | growth [16]: 72.2% | growth [17]: 47.9% | growth [18]: 48.3% | growth [19]: 48.1%
